Hits are enriched below; roughly 2.7% of the tested compounds scored in any of these assays.
Wnt bcat act – activators of Wnt/beta-catenin signaling. AID 743398. Wnt/beta-catenin reporter cell assay, activator, plate reader. activation, % at 9.35 µM. 1.2% of 300,000 active; in the data active = activation above about 30%, passing the limit was not always enough; inconclusive = no clear call, values can overlap the other calls
GSIS activator – primary screen for activators of insulin secretion dependent on glucose, INS-1E cells, GLuc reporter luminescence; INS-1E GLuc reporter insulin secretion, 2-3 h; activation, % at 16.6 µM; 0.61% of 370,000 active; AID 743287;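 active = lowest replicate activation of at least 40%, so every replicate reaches that level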
F508del corr – correctors of CFTR F508del function in bronchial epithelial cells. CFBE cells, YFP halide quenching; stimulated with forskolin plus potentiator P3; % fluorescence drop versus neutral controls. activity (quench increase), % at 7.58 µM. 0.36% of 350,000 active. AID 720511;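 active = mean added fluorescence quench of at least 8% versus neutral control, with both replicates also reaching 8%; inconclusive = only one of the mean or replicate conditions met; inactive = mean below 8% and not both replicates reaching 8%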;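 also: cells transiently co-express mutant CFTR-F508del with the halide-sensitive YFP; corrector assay measuring rescue of mutant channel to the surface after 24 h compound exposure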
HIV Env fusion – blocks HIV Env-driven cell-cell fusion. 1.1% of 360,000 active. AID 651610. HeLa-JRFL Env/CEM21 cell fusion, luciferase. inhibition, % at 12.3 µM;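 active = mean replicate inhibition score of at least 50 and every replicate individually at or above 50; inconclusive = only one of the two criteria met; inactive = mean below 50 and not all replicates reaching 50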
MITF act – activators of MITF-driven TRPM1 promoter activity in SK-MEL-5 cells. SK-MEL-5 TRPM1-promoter luciferase, 24 h; % of positive control, neutral wells = 0. activation, % at 12.5 µM. AID 588334. 0.75% of 300,000 active;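 active = mean activation of at least 80% with every replicate also reaching 80%; inconclusive = mean reaches 80% but some replicate falls short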
Each line names hits and unclear results; the compound was inactive in the other large screens; [ ] = dose if it differs, or a comment.

COc1ccc(C(=O)/C=C/c2ccc(O)cc2)cc1	none (no result: HIV Env fusion)
Clc1ccccc1/C=C/c1nc(-c2cccnc2)no1	Wnt bcat act 39, MITF act 84
O=C(COC(=O)c1cc([N+](=O)[O-])ccc1N1CCOCC1)Nc1c(Cl)cccc1Cl	F508del corr 11
O=C(c1cccs1)n1nc(-c2ccc(Cl)cc2)nc1NCc1ccco1	Wnt bcat act 52 (no result: GSIS activator, F508del corr, MITF act)
CO[C@@H]1CN(C)C(=O)c2ccc(NC(=O)Nc3c(C)noc3C)cc2OC[C@H](C)NC[C@H]1C	none (no result: Wnt bcat act, MITF act)
COc1ccc2c3c([nH]c2c1)[C@@H](CO)N(C(=O)NC1CCCC1)CC31CN(S(C)(=O)=O)C1	none (no result: Wnt bcat act, HIV Env fusion, MITF act)
Cc1sc2ncnc(N3CCN(S(=O)(=O)c4ccc(Br)cc4)CC3)c2c1C	HIV Env fusion 78
C[C@H](CO)N1C[C@H](C)[C@H](CN(C)C(=O)Nc2cc(F)ccc2F)Oc2cc(C#CC3CC3)ccc2S1(=O)=O	none (no result: Wnt bcat act, MITF act)
CC(=O)Nc1cccc(-c2nc3ccc(NC(C)=O)cc3s2)c1	Wnt bcat act inconclusive, MITF act 90.5
CC1(C)CC(=O)C=C(c2ccccc2-c2ccc(S(C)(=O)=O)cc2)C1=O	GSIS activator 48.7 (no result: MITF act)
COC(=O)C1=C(C)N(Cc2ccc(C(F)(F)F)cc2)C(=NCc2ccccc2C(F)(F)F)NC1c1ccc(Cl)cc1 (stereo not drawn)	GSIS activator 49.1 (no result: MITF act)
Cc1ccc2c(c1)C(=O)CCN2	none (no result: HIV Env fusion)
O=C1NC(Cc2ccc(O)cc2)c2nc3ccc(Br)cc3c(=O)n2-c2cc3ccccc3cc21 (stereo not drawn)	F508del corr 8.2 (no result: GSIS activator, MITF act)
O=C(C[C@@H]1CC[C@H](NS(=O)(=O)c2ccc(F)cc2)[C@@H](CO)O1)NCc1ccc(Cl)c(Cl)c1	none (no result: Wnt bcat act, MITF act)
CC1(C)CC(=O)C=C(c2ccc(-c3ccccc3)cc2)C1	MITF act 142
COc1ccc(NC(=O)C2=Cc3cccc(OC)c3OC2)cc1	Wnt bcat act 44
C=CCN1C(=O)CSc2ccc(C(=O)NCc3ccco3)cc21	none (no result: Wnt bcat act, GSIS activator, F508del corr)
CC[C@@]12C(=O)N(c3ccc(C)cc3)C(=O)N1[C@H](c1ccc(OC)cc1)[C@@H]1C(=O)N(C(C)(C)C)C(=O)[C@@H]12	HIV Env fusion 80
CC1CCc2sc(C(=O)NC3CCCCC3)cc2C1 (stereo not drawn)	Wnt bcat act 54 (no result: MITF act)
C[C@@H]1CN([C@H](C)CO)C(=O)c2cccc(NC(=O)Nc3ccc4c(c3)OCO4)c2O[C@@H]1CN(C)CC1CCCCC1	none (no result: Wnt bcat act, MITF act)
Clc1ccc(-c2csc(-c3ccno3)n2)cc1	none
COC(=O)C1=C(C)N(Cc2ccc(C(F)(F)F)cc2)C(=NCc2ccccc2C(F)(F)F)NC1c1cccc(Cl)c1 (stereo not drawn)	GSIS activator 241.7 (no result: MITF act)
O=C(Nc1nnc(-c2ccc(F)cc2)s1)c1ccco1	MITF act 106
Cc1ccc(C(=O)N/N=C\C=C\c2ccc(Br)cc2)cn1	none
CN(C)CC(=O)Nc1ccc2c(c1)[C@H]1C[C@H](CC(=O)NCc3cccc(F)c3)O[C@@H](CO)[C@H]1O2	HIV Env fusion 64[16.7 µM] (no result: Wnt bcat act, MITF act)
COC(=O)CSC1=C(C#N)C(c2ccc(C)o2)CC(=O)N1 (stereo not drawn)	F508del corr 9.7
CCCCOc1ccc2c(c1)C(=O)c1cc(O)ccc1-2	MITF act 86
O=C(Nc1ccc2c(c1)[C@H]1C[C@@H](CC(=O)N3CCOCC3)O[C@@H](CO)[C@H]1O2)NC1CCCCC1	none (no result: Wnt bcat act, MITF act)
COc1ccc(C2CC(c3ccc(OC)c(OC)c3)=NN2S(C)(=O)=O)cc1 (stereo not drawn)	Wnt bcat act 45, MITF act 87
OCC1(CCOc2ccccc2)CCN(Cc2ccccc2C(F)(F)F)CC1	Wnt bcat act 40.6
COc1cc(C)ccc1OCc1cc(C(=O)N(C)CCCN2CCOCC2)no1	Wnt bcat act inconclusive, MITF act 127
C[C@@H]1CN([C@@H](C)CO)C(=O)Cc2cc(NC(=O)CCCN(C)C)ccc2O[C@@H]1CN(C)S(=O)(=O)c1ccc(Cl)cc1	none (no result: Wnt bcat act, HIV Env fusion, MITF act)
CCCC(=O)NC(c1ccco1)c1cc(Cl)c2cccnc2c1O (stereo not drawn)	none (no result: GSIS activator, F508del corr, HIV Env fusion)
Cc1ccc(CCC(=O)Nc2ccccc2F)s1	Wnt bcat act 62.4 (no result: F508del corr)
CCc1cccc(NC(=O)NC(=O)Cn2nnc(C(=O)OC)c2C(=O)OC)c1	none (no result: GSIS activator)
C[C@@H]1CN([C@@H](C)CO)C(=O)c2cccc(NC(=O)Nc3ccc(C(F)(F)F)cc3)c2O[C@H]1CN(C)C(=O)Nc1ccc(C(F)(F)F)cc1	none (no result: Wnt bcat act, MITF act)
Oc1c(C(Nc2nccs2)c2ccc(C(F)(F)F)cc2)ccc2cccnc12 (stereo not drawn)	none
Cc1cc(=O)oc2cc(NC(=O)c3cccc(F)c3)ccc12	none
Cc1ccc(C(=O)CSc2nnc(N)s2)c(C)c1	MITF act 87.4
O=C(C[C@@H]1C[C@H]2c3cc(NC(=O)CC4CC4)ccc3O[C@H]2[C@H](CO)O1)NCc1cccc(F)c1	F508del corr 9.0 (no result: Wnt bcat act, HIV Env fusion, MITF act)
CCCNC(=O)N1C[C@@H]2[C@H](c3ccccc31)[C@@H](CO)N2Cc1ccc(OC)cc1	none (no result: Wnt bcat act, HIV Env fusion, MITF act)
CC(=C/c1ccccc1)/C=N/n1c(-c2ccncc2)n[nH]c1=S	HIV Env fusion 64
CCOC(=O)c1cc2sccc2n1CC(=O)N1c2ccccc2CC1C (stereo not drawn)	GSIS activator 472.0 (no result: F508del corr)
Cn1c(NC(=O)/C=C/c2ccccc2)cc(=O)n(C)c1=O	Wnt bcat act 61 (no result: F508del corr)
CO[C@@H]1CN(C)C(=O)c2ccc(NC(=O)Nc3cccc(F)c3)cc2OC[C@@H](C)N(C(=O)C2CC2)C[C@@H]1C	none (no result: Wnt bcat act, HIV Env fusion, MITF act)
C[C@@H]1CN([C@H](C)CO)C(=O)c2cc(N(C)C)ccc2O[C@@H](C)CCCCO[C@@H]1CN(C)C(=O)Nc1ccc(C(F)(F)F)cc1	none (no result: Wnt bcat act, MITF act)
CC(C)C[C@H]1CNC(=S)N1C[C@H]1CCCN1C[C@H](Cc1ccc(O)cc1)N1C[C@H](Cc2ccccc2)N(CC2CCCCCC2)C1=S	HIV Env fusion 94 (no result: MITF act)
CCn1c(-c2cccnc2Cl)nc2cc(Cl)c(Cl)cc21	none (no result: Wnt bcat act, F508del corr)
Cc1cccc(NC(=O)c2cc3ccccc3c(=O)o2)n1	Wnt bcat act 51.5
CC(C)OCCCNC(=O)c1c(N)n(/N=C/c2ccccn2)c2nc3ccccc3nc12	GSIS activator 76 (no result: Wnt bcat act, F508del corr, MITF act)
O=C(Cc1nc2ccccc2[nH]c1=O)c1ccccc1	Wnt bcat act 33
Cc1ccc(C(C(=O)NC(C)(C)C)N(Cc2cccs2)C(=O)c2csnn2)cc1 (stereo not drawn)	HIV Env fusion 79 (no result: Wnt bcat act, F508del corr)
C[C@@H]1CN([C@@H](C)CO)C(=O)Cc2cc(NS(=O)(=O)c3ccccc3)ccc2O[C@H]1CN(C)Cc1ccc(Cl)c(Cl)c1	HIV Env fusion 88[16.7 µM] (no result: Wnt bcat act, MITF act)
O=C(NC1CC1)C(=O)c1c[nH]c2ccccc12	none
C(=C\c1nc2ccccc2[nH]1)/c1ccccc1	none (no result: Wnt bcat act, GSIS activator, F508del corr, MITF act)
Cc1cc(C)c2c(N)c(C(=O)NCC3CCCCC3)sc2n1	MITF act 88 (no result: GSIS activator, F508del corr, HIV Env fusion)
C[C@H]1CN([C@@H](C)CO)C(=O)c2cc(-c3ccncc3)cnc2O[C@@H]1CN(C)C(=O)Cc1cccnc1	none (no result: Wnt bcat act, MITF act)
C[C@@H]1CN([C@@H](C)CO)S(=O)(=O)c2ccc(-c3ccc(F)cc3)cc2O[C@H]1CN(C)Cc1cccc(F)c1	none (no result: Wnt bcat act, MITF act)
COc1cccc(/C=N/NC(=O)C(=O)N/N=C/c2cccc(OC)c2O)c1O	F508del corr 10
CC(/C=N/n1c(-c2cccnc2)n[nH]c1=S)=C\c1ccccc1	none (no result: GSIS activator, F508del corr)
COc1ccc(C2(C)CC(C)(C)Nc3ccccc32)cc1 (stereo not drawn)	none (no result: MITF act)
Cc1ccc(C(=O)N/C(=C/c2ccco2)C(=O)NCc2ccco2)cc1	GSIS activator 115
Clc1cccc(N/N=C/c2ccc(N3CCOCC3)cc2)c1	MITF act inconclusive (no result: GSIS activator, HIV Env fusion)
Cc1noc(C)c1NC(=O)N(C)C[C@H]1Oc2ccc(NC(=O)CCCCCC(=O)Nc3ccccc3N)cc2CC(=O)N([C@@H](C)CO)C[C@@H]1C	none (no result: Wnt bcat act, MITF act)

Bioassay records: PubChem BioAssay, Broad Institute
